Screening results (PubChem)
ADAM10 inh: human ADAM10 inhibitors, primary screen, biochemical, QFRET, HTS; Disintegrin and metalloproteinase domain-containing protein 10 (Homo sapiens), O14672; recombinant ADAM10, EDANS/DABCYL FRET peptide cleavage, 3 h; inhibition, % at 7 µM; 370,000 tested, 0.62% active;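 active means inhibition above a per-campaign cutoff equal to the mean of compounds falling between control-based bounds plus 3 SD, cut at about 20% in these data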;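 further: 0% = DMSO wells while the 100% control is not disclosed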
Target sequence (O14672 214-748 limits assumed): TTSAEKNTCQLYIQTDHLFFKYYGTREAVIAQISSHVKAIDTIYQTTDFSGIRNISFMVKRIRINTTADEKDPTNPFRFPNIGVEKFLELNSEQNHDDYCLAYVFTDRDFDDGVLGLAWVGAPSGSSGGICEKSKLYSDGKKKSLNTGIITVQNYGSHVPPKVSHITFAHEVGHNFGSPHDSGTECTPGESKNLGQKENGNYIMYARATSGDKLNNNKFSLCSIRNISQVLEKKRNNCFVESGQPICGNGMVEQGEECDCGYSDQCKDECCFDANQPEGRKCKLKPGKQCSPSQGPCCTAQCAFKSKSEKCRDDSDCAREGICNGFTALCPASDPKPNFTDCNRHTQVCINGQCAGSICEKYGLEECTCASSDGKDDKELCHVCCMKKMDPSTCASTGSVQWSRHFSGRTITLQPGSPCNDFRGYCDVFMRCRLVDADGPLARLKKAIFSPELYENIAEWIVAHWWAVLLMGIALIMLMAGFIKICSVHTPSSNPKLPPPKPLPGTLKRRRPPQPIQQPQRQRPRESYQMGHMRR
KLK7 zymogen act: proKLK7 zymogen activators, primary screen, biochemical, fluorescence intensity; Kallikrein-7 (Homo sapiens), P49862; purified proKLK7, EDANS-DABCYL substrate fluorescence; 100% is mature enzyme control, 0% vehicle; activation, % at 7 µM; 370,000 tested, 0.9% active;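 active means activation above the mean of all tested compounds plus 3 SD, computed per campaign excluding outliers beyond control limits, cut at about 13% in these data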
V-ATPase pHluor: regulators of yeast V-ATPase proton pumping, primary screen, pHLuorin cytosolic pH fluorescence. S. cerevisiae. response, % at 10 µM. 350,000 tested, 0.37% active. AID 504577, 2011; in the data active means response mostly above about 7.3%, no sharp cut-off; inactive means mostly below about 5.4%; further: actives read high
ADAM17 inh: ADAM17 inhibitors, primary screen, biochemical, QFRET | recombinant ADAM17, EDANS/DABCYL FRET peptide cleavage | inhibition, % at 6.95 µM | 370,000 tested, 0.83% active;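 active means inhibition above the mean of compounds lying between control limits plus 3 SD, set per campaign, cut at about 8.5% in these data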;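 further: 0% = DMSO-only wells as the low control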
proKLK7 act conf: proKLK7 zymogen activators, confirmation, biochemical, fluorescence intensity, triplicate | shares compounds with KLK7 zymogen act | purified proKLK7, EDANS-DABCYL substrate fluorescence; scaled: vehicle 0, mature enzyme 100 | activation, % at 7 µM | 3,200 tested, 68% active | AID 686949, 2013;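 active means activation, as change over the incubation, above the mean of all tested compounds plus 3 SD, cut at about 13% in these data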
EDANS interfere: EDANS-DABCYL substrate optical interference, artefact control for kallikrein-7 zymogen activator project, biochemical, fluorescence intensity, high throughput; 3,200 tested, 80% active; shares compounds with KLK7 zymogen act; activation, % at 7 µM; no enzyme, 4 h; solvent 0%, active enzyme control 100%;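 active means activation above the all-compound mean plus 3 SD, ignoring values outside control-based bounds, cut at about 4.8% in these data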;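 further: value is the 4 h activation minus the activation read at time zero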
EDANS interf: counter-screen for kallikrein-7 activators: EDANS-DABCYL interference, dose response. 250 tested, 20% active. EC50, µM. EDANS-DABCYL peptide fluorescence interference, no enzyme. shares compounds with KLK7 zymogen act;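 active means compounds that raise the fluorescence signal in this interference counterscreen, with EC50 at or below 10 µM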;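 further: intact quenched peptide substrate alone read at 355 nm excitation and 520 nm emission; signal is fluorescence gain from T0 to T4 after four hours at room temperature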
An asterisk follows results filed as active; i = inactive; nt = not tested or not shown. The list is not random: actives were taken first. Their share in the collection is about 2.3%.

SMILES	ADAM10 inh	KLK7 zymogen act	V-ATPase pHluor	ADAM17 inh	proKLK7 act conf	EDANS interfere	others
Cc1ccc(C2OC34CCCCCC3C(C#N)(C(=N)O4)C2(C#N)C#N)cc1 (stereo unspecified)	i	16*	1	-309	29*	34*
Cc1cc(NCCCN(C)C)n2c(nc3ccccc32)c1C#N	i	72*	0	i	72*	69*
CCCCCCCCN1C(=O)N2Cc3ccc(C)cc3C2CS1(=O)=O (stereo unspecified)	-1	1	nt	1	nt	nt
Fc1ccc(Br)cc1C1C=C(c2ccc(Br)cc2)Nc2ncnn21 (stereo unspecified)	-73	11	3	-30	nt	nt
CCc1c(-c2ccccc2)nc2nc(C)c(C)nn12	-102	15*	3	-27	-4	0
O=C(/C=C/c1cccs1)Nc1nccs1	-27	15*	2	-11	10	17*
CC1(C(=O)N2CC3(CC(c4cccc(NC(=O)COc5ccc(Cl)cc5)c4)=NO3)C[C@@H]2C(N)=O)CC1 (stereo partly specified)	4	1	0	-2	nt	nt
COC(=O)[C@]12C[C@H](CC(=O)N3CCOCC3)C(=O)N(Cc3ccco3)C1=C[C@H](C1CCCC1)O[C@@H]2C	0	0	nt	-8	nt	nt
Oc1c(C(Nc2nccs2)c2ccc(C(F)(F)F)cc2)ccc2cccnc12 (stereo unspecified)	3	1	-3	1	nt	nt
COc1ccc2oc(-c3ccccc3)c(C(N)=O)c2c1	i	13*	4	-173	10	18*
COc1cc(C2Nc3ccc4ccccc4c3C3=C2C(=O)CC(C)(C)C3)ccc1OC(C)C(=O)O (stereo unspecified)	i	24*	-1	i	0	13*
COc1ccc(Oc2coc3c(CN(C)C)c(O)ccc3c2=O)cc1	-392	7	-2	-92	nt	nt
CN1CCCCC(NC(=O)c2cccc(C(F)(F)F)c2)C1=O (stereo unspecified)	-8	0	nt	-4	nt	nt
COCCN1C=C(C(=O)OC)C(c2ccc(Cl)cc2)C(C(=O)OC)=C1	i	31*	-2	i	-71	-71
C[C@H]1CN(S(=O)(=O)C(C)(C)C)[C@@H](CCO)/C1=C\CCO	-3	0	nt	3	nt	nt
Cc1c(C(C)(C)O)[nH]c2cc(C(F)(F)F)ccc12	5	0	-1	-3	nt	nt
COc1ccc(-c2nnc(SCC(=O)NN=Cc3c(O)ccc4ccccc34)n2-c2ccc(OC)cc2)cc1	-1	2	nt	1	nt	nt
Cc1ccc(C2C=C(c3ccc4c(c3)OCO4)Nc3ncnn32)cc1 (stereo unspecified)	-155	15*	-3	-54	-15	9.2*
Cc1c(O)c(=O)c2ccccc2n1C	i	92*	1	i	73*	64*
Cn1c(=O)c2[nH]c(-c3ccccc3)c(O)c2n(C)c1=O	-20	17*	-2	-5	41*	40*
Cc1ccc(-c2nnc(N(C)C(=O)C3CCCO3)s2)cn1 (stereo unspecified)	-10	3	10	-5	nt	nt
COc1cccc(-c2cnc3cccnn23)c1	i	46*	nt	-351	39*	45*
CCCCN(C(=O)NC(=O)Nc1ccc(C)cn1)S(C)(=O)=O	-261	19*	3	-87	4	3
CN(C)CCCNC(=O)C[C@H]1C[C@H](C(=O)N2CCOCC2)[C@@]2(C)c3[nH]c4cc(-c5ccco5)ccc4c3CCN2C1=O	-406	54*	4	-119	56*	57*
CCC(C)N(C(=O)c1oc(=O)c2ccccc2c1-c1ccc(C)cc1)C(C)CC (stereo unspecified)	2	0	nt	5	nt	nt
SMILES	ADAM10 inh	KLK7 zymogen act	V-ATPase pHluor	ADAM17 inh	proKLK7 act conf	EDANS interfere	others
CCCN1CCCCC(NC(=O)c2ccc(F)c(F)c2)C1=O (stereo unspecified)	-9	0	nt	-3	nt	nt
Nc1ccc2nc(-c3ccc(Cl)cc3)[nH]c2c1	i	66*	3	i	64*	66*
CC(=O)c1ccc(-c2ccc(C(=O)N(C)Cc3nc4ccccc4c(=O)[nH]3)o2)cc1	i	26*	-4	-440	-2	-12
COc1cc2c(cc1OC)CN(CC(=O)NC(=O)NCc1ccccc1)CC2	-77	15*	6	-29	3	4.4*
CN(C)/C=C1\C=C2C(=O)c3ccccc3N2C1=O	-32	14*	1	-14	72*	66*
Cc1cccn2c(=O)c(C=O)c(N3CCCCC3)nc12	8	0	2	6	nt	nt
N#Cc1cnn2c(-c3ccccc3)ccnc12	-465	45*	-3	-214	59*	66*
C=CCN(CC=C)c1nc2ccccc2nc1C(C#N)C(=O)OC(C)C (stereo unspecified)	i	19*	-2	-229	22*	22*
N#Cc1cnn2ccc(-c3ccc4c(c3)CCC4)nc12	i	95*	-2	i	57*	76*
CC1(C)CC(=O)C=C(Nc2ccccc2NC(=O)c2ccc(F)cc2F)C1	-7	0	nt	-2	nt	nt
Cc1ccc(-n2[nH]c(C)c(C=Nc3ccc4[nH]c(=O)[nH]c4c3)c2=O)cc1	-17	379*	1	-6	443*	407*
COc1ccc(Br)cc1S(=O)(=O)NCCN1CCOCC1	10	42*	1	5	0	0
COC(=O)[C@]12C[C@H](CC(=O)NCC34CC5CC(CC(C5)C3)C4)C(=O)N(Cc3ccccc3)C1=C[C@H](C1CCCC1)O[C@@H]2C	4	0	nt	0	nt	nt
N#CC1=C(N)Oc2cc(N)ccc2C1c1ccc(F)cc1F (stereo unspecified)	-215	17*	-3	-98	13*	15*
COC(=O)C1CN(Cc2ccccc2)CCS(=O)(=O)N1Cc1cn(Cc2ccccc2Br)nn1 (stereo unspecified)	3	-1	nt	-2	nt	nt
COc1cc([N+](=O)[O-])ccc1NC(=O)CN1CCc2cc(OC)c(OC)cc2C1	-139	25*	2	-52	2	2
CN(C)S(=O)(=O)c1cccc(NC(=O)COC(=O)c2ccc(Br)o2)c1	1	1	1	0	nt	nt
COC(=O)c1cc2c(c3c4cc(F)ccc4n(S(=O)(=O)c4ccc(OC)cc4)c13)C(=O)N(Cc1ccccc1OC)C2	-8	-3	nt	-2	nt	nt
O=C(Nc1ccccc1C(F)(F)F)OC1CC2CC1[C@H]1CCCCN1C2 (stereo partly specified)	-11	0	nt	-8	nt	nt
COc1ccc(-c2ccc3c(n2)CCCN3Cc2ccccc2C(F)(F)F)cc1	i	18*	nt	-333	15*	13*	EDANS interf=i
c1ccc(Nc2nc(N3CCOCC3)nc(N3CCOCC3)n2)cc1	4	0	-17	0	nt	nt
